Relative growth data for 26 compounds are collected here from PubChem BioAssay AID720641 (ICCB-Longwood Screening Facility, Harvard Medical School, 2013).

Molecules are shown by their SMILES. Several values for one entry are separate records, joined by “and”; a condition that tells them apart may be missing. Identical values can stand only once. Out of some 170,000 compounds screened, about 900 (0.53%) were called active.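 Rule for the calls: active = relative growth at most 50% at the other temperature and 20+ points below 30 °C, or under 10% at both; inactive = the rest, inconclusive results apart.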 The sample as a whole holds a higher share of actives than the screen did.

This test in a line: S. aureus growth inhibition at 42 and 30 °C, primary screen, LtaS inhibitor project, RN4220, two temperatures (AID 720641). The following applies: OD600, 20 h, 42 °C, stronger effect = lower value.

`Cc1ccc(CNCc2cccn2-c2sc(C)c(C)c2C(=O)O)cc1`: the relative growth was 87.6% (inactive). Moreover, the relative growth (measured here: growth at 30 °C) worked out at 76.5%.
In the same order, the values of `CC(=O)N1CC=C(c2ccc(O)cc2)CC1` are 37.5% (inactive) and 31.2%.
Taken in the same sequence, the figures for `CC(NCc1ccc(OC(F)F)cc1OC(F)F)c1ccc(-n2ccnc2)cc1` (configuration not stated) were 101% (inactive) and 92.4%.
Regarding `Cn1c(NCc2ccccc2)nc2ccccc21`, the relative growth is 105% (inactive). Moreover, the relative growth (measured here: growth at 30 °C) is 64.6%.
In the same order, the values of `CCOc1ccc(C(=O)N2CCC(Cc3ccccc3)CC2)cc1` are 122% (inactive) and 75.5%.
In the same order, the values of `CCC(C)NC(=O)Cn1nc(-c2ccccc2)c2cc(Cl)ccc21` (configuration not stated) are 105% (inactive) and 86.8%.
In the same order, the values of `O=C(Nc1ccncc1)c1cccc(COc2ccc3ccccc3c2)c1` are 1.11% (active) and 2.67%.
`O=C(Nc1c[nH]c2ccccc12)NC1CCCC1`: the relative growth is 103% (inactive). The relative growth (measured here: growth at 30 °C) amounted to 62.5%.
Taken in the same sequence, the figures for `CCOc1ccc(C(=O)NN)cc1` were 77.2% (inactive) and 80.8%.
With `N#CCSc1ccccc1NC(=O)CN1CCc2sccc2C1c1cccs1` (configuration not stated), the relative growth was 94.4% (inactive). Besides, the relative growth (measured here: growth at 30 °C) worked out at 87%.
In the same order, the values of `O=C(N/C=C/c1ccsc1)Nc1cc(C(F)(F)F)cc(C(F)(F)F)c1` are -2.07% (active) and -0.58%.
Taken in the same sequence, the figures for `Cn1c(-c2ccc(C(=O)c3ccccc3)s2)nc2ccccc21` were 101% (inactive) and 95.7%.
In the same order, the values of `CCn1nc(C(=O)OCCCCN2C(=O)c3ccccc3C2=O)c2ccccc2c1=O` are 98.7% (inactive) and 94.4%.
For the compound `Clc1ccc(C(Cn2ccnc2)OCc2ccsc2Cl)c(Cl)c1` (configuration not stated), the relative growth was -0.03% (active) and -0.62% (active). For the same compound, for the setting “measured here: growth at 30 °C”, the relative growth is 0.13% and 0.06%.
`Cc1ccc2nc(COC(=O)Cn3[nH]c(=O)c4ccccc4c3=O)cc(=O)n2c1`: the relative growth was 78.6% (inactive). In addition, the relative growth (measured here: growth at 30 °C) came out at 90.7%.
Taken in the same sequence, the figures for `CCOC(=O)c1cnc2c(F)cc(F)cc2c1N1CCOCC1` were 118% (inactive) and 104%.
As for `CC1CCCCN1S(=O)(=O)c1ccc(C(=O)Nc2nnc(-c3cccs3)o2)cc1` (configuration not stated), the relative growth was 2.04% (active). The relative growth (measured here: growth at 30 °C) was determined as 1.82%.
In the same order, the values of `CS(=O)(=O)c1ccc(-c2nnc(NC(=O)c3ccc4c(c3)OCCO4)o2)cc1` are 84.8% (inactive) and 85.3%.
In the same order, the values of `COc1ccccc1CNC(=O)CNC1CCCCC1` are 96.2% (inactive) and 90%.
Taken in the same sequence, the figures for `COC(=O)c1ccc(C)c(NS(=O)(=O)c2ccc3c(c2)c(=O)sn3C)c1` were 0.12% (active) and 0.2%.
For the compound `COc1ccc(C2=NC(C)(C)N(CC(=O)Nc3ccccc3)C2=O)cc1`, the relative growth was 115% (inactive). The relative growth (measured here: growth at 30 °C) was 93.8%.
In the same order, the values of `CC(C)Oc1ccc(NC(=O)c2cc3ccccc3o2)cc1` are 87.3% (inactive) and 89.7%.
Taken in the same sequence, the figures for `CC(C)(C)c1ccc(S(=O)(=O)N2CCN(C(=O)c3cc(-c4ccc(Br)cc4)n[nH]3)CC2)cc1` were 99.3% (inactive) and 102%.
As for `CN1CCN(c2nc(C34CC5CC(CC(C5)C3)C4)cs2)CC1`, the relative growth is -0.89% (active). The relative growth (measured here: growth at 30 °C) came out at -0.63%.
Taken in the same sequence, the figures for `CC1Cc2ccccc2N1c1ccc2ccccc2n1` (configuration not stated) were 94.3% (inactive) and 99.6%.
In the same order, the values of `c1ccc(NC2CCCCC2)cc1` are 104% (inactive) and 103%.
